Source: PubChem (Center for Chemical Genomics, University of Michigan)
Many of the other results were omitted from the sample, so hits are more common in it than they were.
Dicer inh = human Dicer pre-microRNA cleavage inhibition; Q9UPY3; cat-ELCCA pre-miR-21 Dicer processing, chemiluminescence; stronger effect = higher value; z-score at 25 µM; hit rate 6% among 47,000; AID 1347074; in the data active means z-score above about 3, passing the limit was not always enough;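 further: plate controls were vehicle for no effect and no enzyme for full effect; higher signal means more uncleaved substrate so more Dicer inhibition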
Target sequence (Q9UPY3 whole entry, looked up): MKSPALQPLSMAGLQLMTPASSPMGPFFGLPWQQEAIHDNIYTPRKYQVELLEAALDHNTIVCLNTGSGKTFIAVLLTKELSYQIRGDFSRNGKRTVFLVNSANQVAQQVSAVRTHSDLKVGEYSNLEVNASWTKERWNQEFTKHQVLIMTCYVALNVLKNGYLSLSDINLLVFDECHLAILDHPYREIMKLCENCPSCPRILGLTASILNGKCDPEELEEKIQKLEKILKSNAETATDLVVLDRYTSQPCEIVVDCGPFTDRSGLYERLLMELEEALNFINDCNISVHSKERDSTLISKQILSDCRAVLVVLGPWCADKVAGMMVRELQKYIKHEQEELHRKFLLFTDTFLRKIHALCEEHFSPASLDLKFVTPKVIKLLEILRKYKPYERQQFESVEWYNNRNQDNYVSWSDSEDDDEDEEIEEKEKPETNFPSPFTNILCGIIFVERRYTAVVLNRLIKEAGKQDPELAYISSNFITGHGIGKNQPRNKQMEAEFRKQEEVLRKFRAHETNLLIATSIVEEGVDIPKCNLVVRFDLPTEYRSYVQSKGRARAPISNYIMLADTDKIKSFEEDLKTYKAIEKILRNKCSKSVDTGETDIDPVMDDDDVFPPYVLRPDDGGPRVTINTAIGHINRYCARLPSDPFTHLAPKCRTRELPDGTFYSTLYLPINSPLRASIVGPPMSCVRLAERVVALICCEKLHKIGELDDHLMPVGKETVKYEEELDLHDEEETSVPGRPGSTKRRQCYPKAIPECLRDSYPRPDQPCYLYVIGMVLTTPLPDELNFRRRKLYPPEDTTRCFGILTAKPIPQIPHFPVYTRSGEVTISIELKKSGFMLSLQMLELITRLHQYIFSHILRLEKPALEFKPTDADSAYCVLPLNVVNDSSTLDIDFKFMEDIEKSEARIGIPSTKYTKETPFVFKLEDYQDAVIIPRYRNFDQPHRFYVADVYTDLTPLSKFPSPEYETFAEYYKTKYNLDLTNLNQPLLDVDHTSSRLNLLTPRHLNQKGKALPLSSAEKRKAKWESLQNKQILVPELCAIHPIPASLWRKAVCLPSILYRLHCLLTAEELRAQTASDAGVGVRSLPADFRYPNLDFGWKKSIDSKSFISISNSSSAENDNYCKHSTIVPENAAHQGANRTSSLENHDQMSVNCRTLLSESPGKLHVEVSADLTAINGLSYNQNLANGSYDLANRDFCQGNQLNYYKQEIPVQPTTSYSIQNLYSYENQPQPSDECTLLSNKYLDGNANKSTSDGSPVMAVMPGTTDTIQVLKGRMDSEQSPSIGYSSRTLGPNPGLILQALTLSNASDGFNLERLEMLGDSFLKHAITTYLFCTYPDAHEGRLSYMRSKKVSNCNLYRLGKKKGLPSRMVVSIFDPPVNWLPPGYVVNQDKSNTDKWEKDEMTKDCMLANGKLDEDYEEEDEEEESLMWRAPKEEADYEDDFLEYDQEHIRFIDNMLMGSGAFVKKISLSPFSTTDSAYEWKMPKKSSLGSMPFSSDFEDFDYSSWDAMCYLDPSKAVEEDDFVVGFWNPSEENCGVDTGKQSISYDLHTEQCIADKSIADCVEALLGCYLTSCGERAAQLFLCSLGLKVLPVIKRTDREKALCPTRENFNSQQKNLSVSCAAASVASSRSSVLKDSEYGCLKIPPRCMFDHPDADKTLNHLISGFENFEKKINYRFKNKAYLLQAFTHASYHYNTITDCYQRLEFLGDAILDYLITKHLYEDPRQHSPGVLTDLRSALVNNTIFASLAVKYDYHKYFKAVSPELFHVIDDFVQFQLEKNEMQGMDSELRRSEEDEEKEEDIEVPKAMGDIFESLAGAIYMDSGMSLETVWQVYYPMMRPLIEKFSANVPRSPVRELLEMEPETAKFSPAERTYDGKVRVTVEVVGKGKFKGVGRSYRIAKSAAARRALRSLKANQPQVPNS
Starred values were filed as active, the others as inactive.

SMILES | Dicer inh
Cc1c(C(=O)O)c2cc(NS(=O)(=O)c3cccs3)ccc2n1S(=O)(=O)c1cccs1 | 7.5*
COc1ccc(NC(=O)Cn2cnc([N+](=O)[O-])n2)c(OC)c1 | -0.56
CCOCCOC(=O)C1=C(C)NC2=C(C(=O)CC(c3cccs3)C2)C1c1ccc(F)cc1 (stereo not drawn) | 0.73
O=C1/C(=C\c2cccc(Cl)c2)C(c2ccccc2)Oc2ccccc21 (stereo not drawn) | -1.5
O=C(Nc1nnc(CCS(=O)(=O)c2ccc3ccccc3c2)s1)C1CCCCC1 | -0.45
Cc1c2occ(-c3ccc4c(c3)OCO4)c2cc2c1oc(=O)c1ccccc12 | 0.19
CC(C)c1ccc(NC(=S)N=C(N)N)cc1 | 2.1
CN1C(=O)C2(/C(=C(/O)c3ccc(Cl)cc3)C(=O)C(=O)N2CCCN2CCOCC2)c2ccccc21 (stereo not drawn) | 10
CCCCCc1c(O)nc(SCCN(C)C)[nH]c1=O | 1.2
COc1cc(C2c3c(oc4ccccc4c3=O)C(=O)N2c2nncs2)ccc1OCCC(C)C (stereo not drawn) | 0.55
CCOc1ccc(S(=O)(=O)n2c(C)nc3ccccc32)cc1 | 1.9
Cc1ccc(/C=C/c2noc(-c3ccccc3O)n2)o1 | -0.84
COc1ccc(C(=O)Oc2cccc3cccnc23)cc1Cl | 4.4*
O=C(O)c1ccc2c(c1)C1C=CCC1C(c1ccc(F)cc1)N2 (stereo not drawn) | 1
O=S(=O)(O)c1ccc2nc(-c3ccccc3)[nH]c2c1 | 0.87
O=C1C2C3C=CC(C3)C2C(=O)N1c1nccs1 (stereo not drawn) | 0.34
O=C1CS/C(=N/N=C/c2ccn[nH]2)N1 | -0.26
O=C(O)c1cc(Cl)ccc1NS(=O)(=O)c1ccc(Cl)cc1 | 2
O=C1C(=O)N(c2nccs2)C(c2cccc(Br)c2)/C1=C(\O)c1ccc(Cl)cc1 (stereo not drawn) | -0.05
CCc1ccccc1NNC(=O)CCc1ccccc1 | -0.71
COc1cc(NC(=O)N2c3ccccc3Sc3ccccc32)c(C(=O)O)cc1OC | 2.8
COc1ccc(S(=O)(=O)Nc2cccnc2)c(C)c1C | 1.1
COc1ccc(C2C(C(=O)OCC3CCCO3)=C(C)NC3=C2C(=O)CC(C)(C)C3)cc1O (stereo not drawn) | -0.23
O=C(Cc1cccc2c(S(=O)O)cccc12)NC(c1ccccc1)c1ccccc1 | 0.29
O=C1CC(c2c[nH]c3ccccc23)C(=O)N1c1ccccc1 (stereo not drawn) | 1.2
SMILES | Dicer inh
Clc1ccc(-c2noc(C3CCNCC3)n2)cc1 | 0.67
COC(=O)c1cc(C)nc(Sc2n[nH]c(-c3cc(Cl)cc(Cl)c3)n2)n1 | -0.63
Nc1ccc(-c2nc3cc4ccccc4cc3[nH]2)cc1 | 4*
CCCN1C(=O)C(O)(CC(=O)c2ccc(C)o2)c2cc(Br)ccc21 (stereo not drawn) | -0.06
Cc1c(C)c(C)c(S(=O)(=O)Nc2cc(-c3ccccc3)nn2CCC#N)c(C)c1C | 1
Nc1nc2c(-c3ccc([N+](=O)[O-])cc3)nnn2c2ccccc12 | 3.9*
CN(C)c1ccc(-c2nc3ccccc3c(=O)[nH]2)c(Cl)c1 | -0.76
COc1ccc(OC)c(CN2CCN(S(=O)(=O)c3ccc4ccccc4c3)CC2)c1 | 1.9
CCOC(=O)N(/N=C/c1sc2ccccc2c1C)SC(Cl)(Cl)Cl | -1.2
COCC(C)NC(=O)c1cc2cc(OC)ccc2[nH]1 (stereo not drawn) | -2.1
COc1ccccc1Oc1coc2cc(O)ccc2c1=O | 0.15
O=C(c1nc2ncccn2n1)N1CCc2ccccc2C1 | 2
CC(CC(=O)O)CC(=O)NCc1ccc(Cl)cc1 (stereo not drawn) | 3.3*
C=CCSc1nc2ccccc2n1CC(=O)O | 1.5
COC(=O)CSc1nc(C)cc(Oc2ccccc2)n1 | 3.7*
COc1ccc(N=c2scc(C)n2C(=O)c2ccccc2Cl)cc1 | 1.4
COc1ccc(CC(CC(=O)O)C(=O)O)cc1 (stereo not drawn) | -0.94
COc1ccc(CN2CCN(Cc3ccc(Br)cc3)CC2)c(OC)c1 | 0.24
CSc1ccc(/C=C/c2noc(-c3ccccc3O)n2)cc1 | -1.9
Cn1cnc2c1c(=O)n(Cc1cc3c(cc1Br)OCO3)c(=O)n2C | -0.91
O=C(CSCC(=O)c1ccc(Br)cc1)c1ccc(Br)cc1 | -2.9
COc1cccc(C2C(C#N)=C(N)Oc3n[nH]c(-c4ccc5c(c4)OCO5)c32)c1OC (stereo not drawn) | -5.2
O=C(O)c1cccc(Cn2cnc([N+](=O)[O-])n2)c1 | -0.2
Cc1ccccc1CSc1nnc(C)c(=O)[nH]1 | -2
Nc1ncnc2sc3c(c12)CCCCC3 | 1.7
SMILES | Dicer inh
CC(Oc1ccc(Cl)cc1Cl)/C(N)=N/OC(=O)c1ccc(C(C)(C)C)cc1 (stereo not drawn) | 0.62
Cc1nc(-c2ccc(NS(=O)(=O)c3ccc4ccccc4c3)cc2)cs1 | 8
Cc1cccc(OCCSc2nc3ccccc3n2CCO)c1 | 5.6*
COc1ccc(S(=O)(=O)N2CCCN(S(=O)(=O)c3ccc(OC)cc3C)CC2)c(C)c1 | 3*
COc1ccccc1C1N=C(N)Nc2nc3ccccc3n21 (stereo not drawn) | 34*
O=C(O)c1ccc2nc3ccccc3nc2c1 | -1.9
Cc1ccnc(Nc2nc(-c3ccc(O)c(O)c3)cs2)c1 | 3.9*
CC(NC(=O)c1cc([N+](=O)[O-])cc2c1-c1ccc([N+](=O)[O-])cc1/C2=N\O)c1ccccc1 (stereo not drawn) | -0.86
O=C(O)c1cc2cc(OCc3ccccc3)ccc2[nH]1 | -0.97
S=C(NC1CC2C=CC1C2)N1CCN(C(=S)NC2CC3C=CC2C3)CC1 (stereo not drawn) | 0.28
N/C(=N\NS(=O)(=O)c1ccccc1OC(F)(F)F)c1ccc(C(F)(F)F)cn1 | -0.76
O=S(=O)(CCSc1ncccn1)c1ccc(F)cc1 | 3*
COc1ccc(NS(=O)(=O)c2ccc3c(c2)OCCO3)c(OC)c1 | -2.6
CCOC(=O)n1c(=O)oc2cc(Br)ccc21 | 2.5
Cc1nc2ccccn2c1-c1csc(Nc2ccc(S(N)(=O)=O)cc2)n1 | 4.3*
COc1ccc(C(=O)Nc2cnc3ccccn3c2=O)cc1 | -0.56
Cc1cc2n(n1)C(c1ccsc1)Nc1ccccc1-2 (stereo not drawn) | 0.04
COc1ccc(Nc2nc(N)nc(CN3CCCCC3)n2)cc1 | -1.1
CN(C)c1ccc(C2C(C#N)=C(N)Oc3c2sc2ccccc32)cc1 (stereo not drawn) | 6*
CCOC(=O)c1ccc2nc(C)c(C)nc2c1 | 4.8*
[N-]=[N+]=Nc1ccc(C(=O)CSC[C@H](NC(=O)CC[C@H](N)C(=O)O)C(=O)NCC(=O)O)cc1 | 1.7
Cc1nc(-c2nc(-c3c(C(=O)N/N=C/c4ccccc4)noc3C)cs2)cs1 | -0.41
COc1ccc(OCC(=O)N(Cc2cccs2)C2CCS(=O)(=O)C2)cc1 (stereo not drawn) | -0.03
Cc1ccc(C2C3=C(CC(c4ccc(Cl)cc4)CC3=O)Nc3ncnn32)cc1 (stereo not drawn) | 0.34
CCOC(=O)/C(N=Nc1ccccc1Cl)=C(/O)CSc1nc(C)cc(C)c1C#N | 0.03
CC1CN(Cc2ccccc2)c2nc3c(c(=O)n(CC(=O)O)c(=O)n3C)n2C1 (stereo not drawn) | 0.77
